Each structure is given as a SMILES string. Where “and” joins values, the source holds several entries; their conditions need not be identical. Equal values may be shown once. Results filed as inconclusive are left out. A number with no mark means an inactive call. Calls of active or inactive are those of the source. Calls follow the shape of the dose curve; as a rule, active = well fitted cell-killing curve with a large enough effect in the repeat runs; inconclusive = weak or mixed curves, or effect the other way; inactive = flat fitted curve, though single readings scatter.
% is scaled to controls: 0 for no effect and ±100 for the full control effect; potency is read from the fitted curve at half-maximal effect.

The nature of this assay: qHTS assay to identify small molecule agonists of the sonic hedgehog signaling (Shh) pathway - cell viability counter screen (AID 1259366). Also: nearly all actives have a fitted effect of over 50% in size. As to conditions: NIH/3T3 Gli1-Luc viability, CellTiter-Fluor, 24 h; series mostly up to 92.4 µM; viability change, negative = cytotoxic: at the top concentration. An outline of the steps: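 Viability measured fluorometrically (CellTiter-Fluor, 1hr, 37C) in 3T3 Gli1-Luc reporter cells after 23hr compound exposure within a 24hr incubation at 37C/5% CO2.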
With `CCCCCCCCCCCCCCn1cc[n+](C)c1`, the Potency is 17.3 µM (active) and 24.1 µM (active).

For `O=c1c2ccccc2c(=O)c2c1cc(Cl)c1[nH]c3c([nH]c12)c(Cl)cc1c(=O)c2ccccc2c(=O)c13`, the “viability change, negative = cytotoxic” value is -2.25%.

Regarding `CC(Cc1ccc(OCC(=O)O)cc1)NCC(O)c1csc(C(F)(F)F)n1` (stereo not drawn), the Potency is 6.11 µM (active).

Regarding `CCC(C)Br` (stereo not drawn), the “viability change, negative = cytotoxic” value is 0.246%.

Regarding `O=[N+]([O-])c1ccccc1-c1ccccc1`, the “viability change, negative = cytotoxic” value is 1.56%.

Take `CCN(CC)C(=S)S`: the Potency was 38.9 µM (active) and 13.6 µM (active) and 27.3 µM (active).

As to `Cc1c([N+](=O)[O-])c(C)c([N+](=O)[O-])c(C(C)(C)C)c1[N+](=O)[O-]`, the “viability change, negative = cytotoxic” value is 5.23%.

Turning to `CC(=O)[O-].CC(=O)[O-].CC(=O)[O-].[Cr+3]`, the “viability change, negative = cytotoxic” value is -15.3%.

`CCCCON=O`: the “viability change, negative = cytotoxic” value is -3.47%.

Turning to `C[C@@H]1CC2=CC(=O)CC[C@@H]2[C@H]2CC[C@@]3(C)[C@@H](CC[C@]3(C)O)[C@@H]21`, the “viability change, negative = cytotoxic” value is 3.37% [at 42.5 µM].

Consider `OCC(Br)CBr` (stereo not drawn), for which the “viability change, negative = cytotoxic” value is -3.51%.

In the case of `[O]=[Cr][O][Cr]=[O]`, the “viability change, negative = cytotoxic” value was 2.93%.

As for `CC(=O)[O-].CC(=O)[O-].O.O.[Zn+2]`, the “viability change, negative = cytotoxic” value is 9.1%.

For the molecule `CC1=C2C[C@H]3[C@@H](CC=C4C[C@@H](O)CC[C@@]43C)[C@@H]2CC[C@]12O[C@@H]1C[C@H](C)CN[C@H]1[C@H]2C`, the “viability change, negative = cytotoxic” value was -30% [at 42.5 µM].

As to `Oc1cc(Cl)c(Cl)c(Cl)c1Cl`, the “viability change, negative = cytotoxic” value is -18.6%.

On to `CCCCC(CC)COC(=O)c1ccccc1C(=O)OCC(CC)CCCC` (stereo not drawn), for which the “viability change, negative = cytotoxic” value was 2.87%.

`CN1C(=O)[C@@H](NC(=O)c2cc3ccccc3[nH]2)N=C(c2ccccc2)c2ccccc21`: the “viability change, negative = cytotoxic” value is 0.218% [at 42.5 µM].

For `CSC(=O)c1c(C(F)F)nc(C(F)(F)F)c(C(=O)SC)c1CC(C)C`, the “viability change, negative = cytotoxic” value is -2.55%.

The record behind these values is PubChem BioAssay (Tox21).
